PubChem BioAssay (NCATS)
Where “and” joins values, the source holds several entries; their conditions need not be identical. Identical values can stand only once. Inconclusive results are not listed. Calls of active or inactive are those of the source. Calls follow the shape of the dose curve; as a rule, active = well fitted curve in the direction sought with a large enough effect; inconclusive = small, poorly fitted or top-dose-only effect, or another doubt; inactive = no such curve, though single readings can be large; an effect the other way counts as inactive or inconclusive.

Experiments:
[1] = qHTS of pediatric cancer cell lines to identify multiple opportunities for drug repurposing: Primary screen for U-2 OS cells (AID 1347096); also: nearly all actives have a fitted effect of over 50% in size; also: potency is read from the fitted curve at half-maximal effect
Procedure, shortened: (§1)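 Cells (500-1,000/well) rested 5 h, then received compounds for 48 h; metabolically active cells were measured by CellTiter-Glo luminescence. Final concentrations spanned up to 46 µM (MIPE, 11-point) or 0.59 nM-46 µM (NPC, 8-point) in primary screens, 11-point in follow-ups.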

[2] = qHTS of pediatric cancer cell lines to identify multiple opportunities for drug repurposing: Primary screen for Saos-2 cells (AID 1347097); also: nearly all actives have a fitted effect of over 40% in size; also: potency is read from the fitted curve at half-maximal effect
Procedure, shortened: (§2)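 Primary screen of approved and investigational compounds on cells in growth media at 37 degrees C, 5% CO2. MIPE set at 11-point and NPC set at 8-point dilutions; viability scored by ATP-based luminescence at 48 hours.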

[3] = qHTS of pediatric cancer cell lines to identify multiple opportunities for drug repurposing: Primary screen for SK-N-SH cells (AID 1347098); also: nearly all actives have a fitted effect of over 65% in size; also: potency is read from the fitted curve at half-maximal effect
Procedure, shortened: as §1

[4] = qHTS of pediatric cancer cell lines to identify multiple opportunities for drug repurposing: Primary screen for NB1643 cells (AID 1347099); also: nearly all actives have a fitted effect of over 50% in size; also: potency is read from the fitted curve at half-maximal effect
Procedure, shortened: as §2

[5] = qHTS of pediatric cancer cell lines to identify multiple opportunities for drug repurposing: Primary screen for LAN-5 cells (AID 1347100); also: potency is read from the fitted curve at half-maximal effect
Procedure, shortened: as §1

[6] = qHTS of pediatric cancer cell lines to identify multiple opportunities for drug repurposing: Primary screen for BT-12 cells (AID 1347101); also: nearly all actives have a fitted effect of over 25% in size; also: potency is read from the fitted curve at half-maximal effect
Procedure, shortened: as §1

[7] = qHTS of pediatric cancer cell lines to identify multiple opportunities for drug repurposing: Primary screen for Rh18 cells (AID 1347102); also: nearly all actives have a fitted effect of over 65% in size
Procedure, shortened: as §1

[8] = qHTS of pediatric cancer cell lines to identify multiple opportunities for drug repurposing: Primary screen for OHS-50 cells (AID 1347103); also: nearly all actives have a fitted effect of over 40% in size; also: potency is read from the fitted curve at half-maximal effect
Procedure, shortened: as §1

[9] = qHTS of pediatric cancer cell lines to identify multiple opportunities for drug repurposing: Primary screen for RD cells (AID 1347104); also: nearly all actives have a fitted effect of over 55% in size; also: potency is read from the fitted curve at half-maximal effect
Procedure, shortened: as §2

[10] = qHTS of pediatric cancer cell lines to identify multiple opportunities for drug repurposing: Primary screen for MG 63 (6-TG R) cells (AID 1347105); also: nearly all actives have a fitted effect of over 50% in size; also: potency is read from the fitted curve at half-maximal effect
Procedure, shortened: as §2

Measured: Potency

N[C@@H]1CONC1=O
inactive: all assays above

O=C(C1CC1)N1CC[C@@H](Cn2c(-c3ccc(-c4ccc5occc5c4)cc3)nc3cnccc32)C1
not listed: [5] | [6]
inactive: all other assays above

Cc1cnc(NC(=O)C2=C(O)c3ccccc3S(=O)(=O)N2C)s1
inactive: all assays above

CNC[C@H](O)c1cccc(O)c1
inactive: all assays above

CCc1cc(Nc2nccc(-c3c(-c4ccc(OC)c(C(=O)Nc5c(F)cccc5F)c4)nc4ccccn34)n2)c(OC)cc1N1CCC(N2CCN(S(C)(=O)=O)CC2)CC1
inactive: [1] | [4] | [7]
active: [2] 18.7 µM | [3] 21.5 µM | [10] 18.7 µM

NC(=O)c1ccc(-c2nc(-c3ccc4c(c3)OCO4)c(-c3ccccn3)[nH]2)cc1
inactive: all assays above

O=C(O)CCc1ccc(NCc2cccc(Oc3ccccc3)c2)cc1
not listed: [7]
inactive: all other assays above

OCCn1cc(-c2cnc3nnn(Cc4ccc5ncccc5c4)c3n2)cn1
inactive: all assays above

NC(=O)c1cnccn1
inactive: all assays above

CC(c1cc2ccccc2s1)N(O)C(N)=O (stereo not given)
not listed: [7]
inactive: all other assays above

O=C1CCc2cc(OCCCCc3nnnn3C3CCCCC3)ccc2N1
not listed: [4]
inactive: all other assays above

NC[C@H](O)c1ccc(O)c(O)c1
inactive: all assays above

CCCC(CCC)C(=O)O
inactive: all assays above

OC(CCN1CCCCC1)(c1ccccc1)C1CC2C=CC1C2 (stereo not given)
inactive: all assays above

C[C@]12CCC(=O)C=C1CC[C@@H]1[C@@H]2[C@@H](O)C[C@@]2(C)[C@H]1CC[C@]2(O)C(=O)CO
not listed: [4]
inactive: all other assays above

CCC(=O)N[C@H]1CC[C@H](C(=O)N(C)c2ccc(-c3nc4ccccc4o3)cc2)C1
active: [3] 0.961 µM | [4] 1.66 µM | [8] 19.3 µM | [9] 3.32 µM
inactive: [1] | [2] | [7]

CN1CCN(CCCN2c3ccccc3Sc3ccc(C(F)(F)F)cc32)CC1
active: [2] 18.7 µM | [3] 12.2 µM and 7.64 µM | [4] 3.32 µM | [5] 16.6 µM | [6] 24.6 µM and 21.7 µM | [8] 27.6 µM and 19.3 µM | [9] 26.6 µM and 18.7 µM
inactive: [1] | [7]

O=c1[nH]cnc2[nH]ncc12
active: [8] 21.7 µM
not listed: [7]
inactive: all other assays above

Oc1ccc(C2CNCCc3c2cc(O)c(O)c3Cl)cc1 (stereo not given)
inactive: all assays above

Nc1nc2c(ncn2COCCO)c(=O)[nH]1
not listed: [7]
inactive: all other assays above

N#CC[C@H](C1CCCC1)n1cc(-c2ncnc3[nH]ccc23)cn1
inactive: [1] | [2] | [3] | [6]
active: [4] 14.8 µM | [5] 18.7 µM

Clc1ccc(Nc2nnc(Cc3ccncc3)c3ccccc23)cc1
active: [3] 21.7 µM | [8] 19.5 µM
inactive: [1] | [2] | [4] | [5] | [9]

O=C1CCC(N2C(=O)c3ccccc3C2=O)C(=O)N1 (stereo not given)
inactive: all assays above

CC(C[N+](C)(C)C)OC(N)=O (stereo not given)
inactive: all assays above

CC(=O)Oc1ccccc1C(=O)O
not listed: [7]
inactive: all other assays above

CCCc1nc2c(C)cc(-c3nc4ccccc4n3C)cc2n1Cc1ccc(-c2ccccc2C(=O)O)cc1
inactive: all assays above

NCCc1ccc(O)c(O)c1
not listed: [7]
inactive: all other assays above

N=c1nc(N2CCCCC2)cc(N)n1O
not listed: [9]
inactive: all other assays above

CS(=O)(=O)c1cccc(CNc2nc(Nc3ccc4c(c3)CCC(=O)N4)ncc2C(F)(F)F)c1
active: [1] 18.7 µM | [2] 16.6 µM | [3] 24.1 µM | [4] 16.6 µM | [5] 3.32 µM | [8] 6.11 µM | [9] 16.6 µM | [10] 11.8 µM

O=C(O)COCCN1CCN(C(c2ccccc2)c2ccc(Cl)cc2)CC1 (stereo not given)
inactive: all assays above

CCc1ccc(CCOc2ccc(CC3SC(=O)NC3=O)cc2)nc1 (stereo not given)
inactive: all assays above

CCC(C)n1ncn(-c2ccc(N3CCN(c4ccc(OC[C@H]5CO[C@](Cn6cncn6)(c6ccc(Cl)cc6Cl)O5)cc4)CC3)cc2)c1=O (stereo not given in full)
inactive: [1] | [2] | [3] | [4] | [10]

CCCCNc1cc(C(=O)O)cc(S(N)(=O)=O)c1Oc1ccccc1
inactive: all assays above

c1ccc([C@H]2CN3CCSC3=N2)cc1
inactive: all assays above

NC(=O)c1ccc(I)c([N+](=O)[O-])c1
inactive: all assays above

O=S(=O)(N=Cc1c(O)ccc2ccccc12)c1cccs1
active: [2] 18.7 µM | [10] 2.35 µM
inactive: [1] | [3] | [5] | [9]

Clc1cccc(Cl)c1NC1=NCCN1
not listed: [4]
inactive: all other assays above

NS(=O)(=O)c1cc2c(cc1Cl)NC=NS2(=O)=O
not listed: [4] | [7]
inactive: all other assays above

COCC(=O)NCC=Cc1ccc2ncnc(Nc3ccc(Oc4ccc(C)nc4)c(C)c3)c2c1
active: [2] 16.6 µM | [4] 20.9 µM | [5] 18.7 µM | [6] 19.3 µM | [8] 19.3 µM
inactive: [1] | [10]

Cc1cc2c(C(C)C)c(O)c(O)c(C=O)c2c(O)c1-c1c(C)cc2c(C(C)C)c(O)c(O)c(C=O)c2c1O
active: [2] 8.41 µM and 16.6 µM | [4] 8.41 µM and 7.43 µM | [5] 3.35 µM and 11.8 µM | [6] 13.8 µM and 19.3 µM | [8] 11 µM and 19.3 µM | [9] 26.6 µM and 29.6 µM | [10] 21.1 µM and 23.5 µM
inactive: [1]
